ATXN viability: reduces viability in counter-screen for ATXN expression inhibitors; S2 cells (HEK-293 line with an ATXN2-luciferase reporter) viability, CellTiter-Fluor protease fluorescence, 24 h; Potency, µM (top dose mostly 56.7 µM), usual class: cytotoxic; 400,000 tested, 0.49% active; further: nearly all actives have a fitted effect of over 40% in size
RORg inh: inhibitors of mouse ROR gamma transcriptional activity; P51450; Drosophila S2 Gal4-RORgamma UAS-luciferase reporter, 20 h; Potency, µM (highest dose often 53.6 µM), most hits filed as inhibitors; 310,000 tested, 5.4% active; AID 2551; further: nearly all actives have a fitted effect of over 60% in size
Target sequence (P51450 whole entry, looked up, the tested form may be a part): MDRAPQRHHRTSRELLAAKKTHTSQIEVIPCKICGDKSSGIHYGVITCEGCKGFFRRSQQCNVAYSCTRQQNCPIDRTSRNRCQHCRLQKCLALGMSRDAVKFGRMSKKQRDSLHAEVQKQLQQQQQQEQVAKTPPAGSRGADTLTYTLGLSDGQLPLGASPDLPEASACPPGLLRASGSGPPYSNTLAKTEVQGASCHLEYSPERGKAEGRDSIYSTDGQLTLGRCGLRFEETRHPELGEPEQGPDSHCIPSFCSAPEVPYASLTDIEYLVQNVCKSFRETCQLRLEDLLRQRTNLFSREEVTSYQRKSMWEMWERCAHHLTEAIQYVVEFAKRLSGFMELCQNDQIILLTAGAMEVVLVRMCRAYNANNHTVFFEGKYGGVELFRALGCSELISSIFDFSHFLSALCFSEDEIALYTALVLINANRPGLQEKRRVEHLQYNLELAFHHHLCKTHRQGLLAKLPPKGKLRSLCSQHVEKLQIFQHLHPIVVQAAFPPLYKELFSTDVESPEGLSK
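Stable Schneider cell line, Gal4 DNA-binding domain fused to ROR gamma, UAS-luciferase. Cmpd 1 hr RT → CuSO4 700 uM final → 20 hr RT → luciferase reagent 10 min → luminescence.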
TGFb SMAD3 inh: TGF-b pathway inhibition; HepG2 CAGA-GFP TGF-b/SMAD3 reporter, GFP fluorescence, 18 h; TGF-beta stimulated, 500 pg/mL final; Potency, µM (doses to about 46.1 µM), most hits filed as inhibitors; AID 588855; 410,000 tested, 1.2% active; further: nearly all actives have a fitted effect of over 65% in size
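HEPG2 CAGA-GFP, 1000 cells/well; 2 h settle, 37 C; cpd via pin tool; TGF-b 500 pg/mL final; 18 h, 37 C; GFP imaging ex488/em500-530; %Activity normalised to -TGF-b and +DMSO controls; CRC fit, curve class.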
ATXN2 expr inh: reduces ATXN2 reporter expression in HEK-293 cells; Potency, µM (series often up to 57 µM), usual class: inhibitors; AID 1745845; HEK-293 ATXN2-luciferase reporter, luminescence, 24 h; 360,000 tested, 0.72% active; further: nearly all actives have a fitted effect of over 55% in size
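qHTS (up to 57 uM final) was run with 24 h compound exposure of reporter cells at 37 °C. Each well was multiplexed: SteadyGlo luminescence measured ATXN2-luciferase expression after a fluorogenic Gly-Phe-AFC viability readout (25 uM final).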
Gal4-VP16 FLuc: inhibits Gal4-VP16 luciferase reporter, ROR gamma counter-screen; Drosophila S2 Gal4-VP16 UAS-luciferase, luminescence, 20 h; 310,000 tested, 3.5% active; AID 2546; Potency, µM (series often up to 53.6 µM), hits mostly inhibitors;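 further: Gal4-VP16 expression switched on by copper sulfate through the metallothionein promoter; nearly all actives have a fitted effect of over 50% in size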
HepG2 tox: kills HepG2 cells in TGF-b inhibitor counter-screen; HepG2 CAGA-GFP viability, ATP luminescence, 18 h; Potency, µM (titrated, usually from 46.1 µM), actives largely listed as cytotoxic; 410,000 tested, 0.76% active; AID 588856
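HepG2 CAGA-GFP cells (1000/well, DMEM with 1% FBS) received compound, then TGF-beta at 500 pg/mL final, and were incubated 18 hours at 37 degrees C. Viability was read by CellTiter-Glo luminescence. Media-only wells were set as complete cell-killing and DMSO as no toxicity.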
Each line names hits and unclear results; the compound was inactive in the other large screens. This is a sample that favours compounds with a hit; in the whole collection about 6.3% have one here. The call rests on the fitted dose curve; in most records, active means well fitted curve in the direction sought with a large enough effect; inconclusive means small, poorly fitted or top-dose-only effect, or another doubt; inactive means no such curve, though single readings can be large; an effect the other way counts as inactive or inconclusive.

CCOC(=O)C1(C)CCCN(C(=O)CCc2ccccc2)C1 (configuration not stated)	TGFb SMAD3 inh inconclusive (no result: RORg inh, Gal4-VP16 FLuc)
COc1ccc(S(=O)(=O)Nc2cccc3c2O[C@H](CN(C)S(=O)(=O)c2cccs2)[C@@H](C)CN([C@H](C)CO)C3=O)cc1	none (no result: RORg inh, Gal4-VP16 FLuc)
COC(=O)c1sccc1NC(=S)NCc1ccc(Cl)cc1	RORg inh 0.79µM, Gal4-VP16 FLuc 1.3µM
CCCN1CCN(C(=O)CS(=O)(=O)Cc2nc(-c3cccc(OC)c3)oc2C)CC1	none
CC1=NN(C(=O)c2ccc(C)o2)C(O)(c2ccccc2)C1 (configuration not stated)	RORg inh 3.16µM, Gal4-VP16 FLuc 6.31µM
COc1cccc(CCc2ccccc2OCC[C@@H]2C[C@@H](O)CN2C)c1	RORg inh 7.1µM (no result: ATXN viability, TGFb SMAD3 inh, ATXN2 expr inh, HepG2 tox)
Cc1ccc(CNC(=O)c2cc(C)nc3c2c(C)nn3-c2ccc(C)cc2)cc1	none (no result: RORg inh, Gal4-VP16 FLuc)
COc1ccc(CNCC(=O)Nc2cc(C)nn2-c2nc(C)cc(C)n2)cc1OC	none
O=C(CSc1nc2c([nH]c3ccccc32)c(=O)n1-c1ccc(F)cc1)NCc1ccccc1	none (no result: RORg inh, Gal4-VP16 FLuc)
CCCCn1c(=O)[nH]c(=O)c2c1nc(CN(C)Cc1cccc(OC)c1OC)n2CCC	none
C=CCNC(=S)NC(=O)c1oc2ccccc2c1C	RORg inh 6.31µM, Gal4-VP16 FLuc inconclusive
CC(=O)Nc1ccc(NC(=O)COC(=O)/C(=C/c2ccccc2)n2nnnc2C)cc1	ATXN viability inconclusive, RORg inh 16µM, TGFb SMAD3 inh inconclusive, Gal4-VP16 FLuc inconclusive
CN1CCN(c2nc3c(=O)[nH]c(N)nc3n2C2OC(CO)C(O)C2O)CC1 (configuration not stated)	none (no result: ATXN viability, RORg inh, ATXN2 expr inh, Gal4-VP16 FLuc)
CC(C)(C)NC(=S)NNC(=O)c1ccncc1	RORg inh 1.1µM, Gal4-VP16 FLuc 18µM
O=[N+]([O-])c1cccnc1Nc1ccc(Cl)cc1	ATXN viability inconclusive (no result: RORg inh, ATXN2 expr inh, Gal4-VP16 FLuc)
COc1ccc(-c2nnc(SCC(=O)NCCc3ccccc3)nc2-c2ccc(OC)cc2)cc1	ATXN viability inconclusive (no result: RORg inh, Gal4-VP16 FLuc)
O=C1OCCC1Sc1nnc(-c2ccc(Cl)cc2Cl)o1 (configuration not stated)	RORg inh 7.9µM, TGFb SMAD3 inh inconclusive, ATXN2 expr inh 6.3µM, Gal4-VP16 FLuc inconclusive
CCN(CC)CCCNC(=O)C(C)n1nc(C)c2sc3ccccc3c2c1=O (configuration not stated)	ATXN viability inconclusive
COc1ccccc1NC(=S)NNC(=O)c1cc(C)nn1C	none
CCN(CC)c1ccc(/C=N/NC(=O)c2ccc3nc[nH]c3c2)c(O)c1	RORg inh inconclusive, ATXN2 expr inh 2.82µM
COc1ccc(-c2nnc(-c3ccccc3O)o2)cc1	RORg inh inconclusive, Gal4-VP16 FLuc 13µM
COc1cc(/C=C(\C#N)c2nc3ccccc3s2)cc([N+](=O)[O-])c1O	none
S=C(Nc1ccccc1)Nc1ccc(OCc2ccccc2)cc1	RORg inh 11µM, TGFb SMAD3 inh inconclusive (no result: ATXN viability, ATXN2 expr inh)
COc1ccc(C/C(O)=C(\C#N)c2nc3ccccc3[nH]2)cc1OC	RORg inh 11µM
CCOc1ccc(C2C(C#N)=C(N)SC(N)=C2C#N)c(OCC)c1	ATXN viability inconclusive, RORg inh 13µM, Gal4-VP16 FLuc inconclusive
O=C(Nc1ccc(NC(=O)c2ccc([N+](=O)[O-])o2)cc1Cl)c1ccco1	none
CN(C)CCCNC(=O)/C(=C/c1ccc(-c2ccc([N+](=O)[O-])cc2)o1)NC(=O)c1ccccc1	none
N#C/C(=C\c1ccco1)c1nc2ccccc2s1	Gal4-VP16 FLuc inconclusive
CCOCCCn1c(=S)[nH]c2ncccc2c1=O	ATXN viability inconclusive, RORg inh 10µM, ATXN2 expr inh inconclusive, Gal4-VP16 FLuc inconclusive

Source: PubChem (National Center for Advancing Translational Sciences (NCATS))
